# Where two headings read alike, the source gives them in different places.
# Assays:
# Parameters in all cases: species or system human, MV4-11 + K-562 + COLO205 + SK-N-BE2 + OVCAR-8
# ADRBK1 = settings: read-out: apparent Kd; compound concentrations:100 nM and 1000 nM (sheet 'Samples'); n = 1
# AKT2 = settings: read-out: apparent Kd; compound concentrations:100 nM and 1000 nM (sheet 'Samples'); n = 1
# EIF2AK1 = settings: read-out: apparent Kd; compound concentrations:100 nM and 1000 nM (sheet 'Samples'); n = 1
# GSK3A = settings: read-out: apparent Kd, n = 1
# GSK3B = settings: read-out: apparent Kd, n = 1
# PIM2 = settings: read-out: apparent Kd; compound concentrations:100 nM and 1000 nM (sheet 'Samples'); n = 1
# PRKAG1 = settings: read-out: apparent Kd; compound concentrations:100 nM and 1000 nM (sheet 'Samples'); n = 1
# TAOK1 = settings: read-out: apparent Kd; compound concentrations:100 nM and 1000 nM (sheet 'Samples'); n = 1
# ADK = settings: read-out: apparent Kd, n = 1
# PIK3CB = settings: read-out: apparent Kd; compound concentrations:100 nM and 1000 nM (sheet 'Samples'); n = 1
# PIK3CD = settings: read-out: apparent Kd; compound concentrations:100 nM and 1000 nM (sheet 'Samples'); n = 1
# RIOK2 = settings: read-out: apparent Kd, n = 1
# CLK1 = settings: read-out: apparent Kd; compound concentrations: 100 nM and 1000 nM (sheet 'Samples'), CATDS: 5.4208995397741003E-2; n = 1
# DYRK1A = settings: read-out: apparent Kd; compound concentrations: 100 nM and 1000 nM (sheet 'Samples'), CATDS: 5.0124883186775999E-2; n = 1
# ICK = settings: read-out: apparent Kd; compound concentrations: 100 nM and 1000 nM (sheet 'Samples'), CATDS: 5.3965454645481803E-2; n = 1
# NQO2 = settings: read-out: apparent Kd; compound concentrations: 100 nM and 1000 nM (sheet 'Samples'), CATDS: 5.4334591839862598E-2; n = 1
# PRKCA = settings: read-out: apparent Kd; compound concentrations: 100 nM and 1000 nM (sheet 'Samples'), CATDS: 0.15913397901311099; n = 1
# PRKCB = settings: read-out: apparent Kd; compound concentrations: 100 nM and 1000 nM (sheet 'Samples'), CATDS: 9.8351239927142994E-2; n = 1
# PRKCD = settings: read-out: apparent Kd; compound concentrations: 100 nM and 1000 nM (sheet 'Samples'), CATDS: 0.131457549494816; n = 1
# PRKCQ = settings: read-out: apparent Kd; compound concentrations: 100 nM and 1000 nM (sheet 'Samples'), CATDS: 0.25317838429330802; n = 1
# RPS6KA6 = settings: read-out: apparent Kd; compound concentrations: 100 nM and 1000 nM (sheet 'Samples'), CATDS: 0.14606611193567601; n = 1
# RPS6KB1 = settings: read-out: apparent Kd; compound concentrations: 100 nM and 1000 nM (sheet 'Samples'), CATDS: 4.9333736806527098E-2; n = 1
# AKT1 = settings: read-out: apparent Kd; compound concentrations: 100 nM and 1000 nM (sheet 'Samples'), CATDS: 0.20624871442291401; n = 1
# CSNK1D = settings: read-out: apparent Kd; compound concentrations: 100 nM and 1000 nM (sheet 'Samples'), CATDS: 0.21502598337996101; n = 1
# CSNK1E = settings: read-out: apparent Kd; compound concentrations: 100 nM and 1000 nM (sheet 'Samples'), CATDS: 0.16970430448232399; n = 1
# [1] = compound concentrations:100 nM and 1000 nM (sheet 'Samples')
structure (smiles),measurement,setting,value
O=C(Nc1n[nH]c2nc(-c3ccc(O)cc3)c(Br)cc12)C1CC1 [SB-725317],potency estimated from few doses,ADRBK1,1950 nM
same,potency estimated from few doses,AKT2,2420 nM
same,potency estimated from few doses,EIF2AK1,517 nM
same,potency estimated from few doses,GSK3A; [1],12.9 nM
same,potency estimated from few doses,GSK3B; [1],43.1 nM
same,potency estimated from few doses,PIM2,768 nM
same,potency estimated from few doses,PRKAG1,1610 nM
same,potency estimated from few doses,TAOK1,1840 nM
O=C(NCCCN1CCOC1=O)c1cnc(NCc2cc(Cl)ccc2Cl)nc1NC1CCCC1 [PFE-PKIS_12],potency estimated from few doses,ADRBK1,1110 nM
O=c1cc(N2CCOCC2)nc2n(Cc3cccc4ccccc34)ccn12 [GSK2333389A],potency estimated from few doses,ADK; [1],889 nM
same,potency estimated from few doses,PIK3CB,16.1 nM
same,potency estimated from few doses,PIK3CD,214 nM
same,potency estimated from few doses,RIOK2; [1],1890 nM
Cn1cc(C2=C(c3cn(CCCNC(=N)N)c4ccccc34)C(=O)NC2=O)c2ccccc21 [RO0318352-000],potency estimated from few doses,"ADK; compound concentrations: 100 nM and 1000 nM (sheet 'Samples'), CATDS: 5.0768617440539301E-2",1420 nM
same,potency estimated from few doses,CLK1,1010 nM
same,potency estimated from few doses,DYRK1A,1530 nM
same,potency estimated from few doses,"GSK3A; compound concentrations: 100 nM and 1000 nM (sheet 'Samples'), CATDS: 9.7790905070532702E-2",125 nM
same,potency estimated from few doses,"GSK3B; compound concentrations: 100 nM and 1000 nM (sheet 'Samples'), CATDS: 0.116009702502103",83.7 nM
same,potency estimated from few doses,ICK,1040 nM
same,potency estimated from few doses,NQO2,1000 nM
same,potency estimated from few doses,PRKCA,45.1 nM
same,potency estimated from few doses,PRKCB,124 nM
same,potency estimated from few doses,PRKCD,64.4 nM
same,potency estimated from few doses,PRKCQ,21.7 nM
same,potency estimated from few doses,RPS6KA6,52.6 nM
same,potency estimated from few doses,RPS6KB1,1670 nM
Clc1ccc(CNc2nccc(-c3cnn4ncccc34)n2)cc1 [GW781673X],potency estimated from few doses,AKT1,1400 nM
same,potency estimated from few doses,CSNK1D,1290 nM
same,potency estimated from few doses,CSNK1E,2140 nM
same,potency estimated from few doses,"GSK3A; compound concentrations: 100 nM and 1000 nM (sheet 'Samples'), CATDS: 0.23143029559655601",1130 nM
same,potency estimated from few doses,"RIOK2; compound concentrations: 100 nM and 1000 nM (sheet 'Samples'), CATDS: 0.18913150983507701",1670 nM

# Reference: paper PMC11062922 (Nature Chemical Biology, 2023)
